Hits are enriched below; roughly 11% of the tested compounds scored in any of these assays.
Vaccinia mCherry: qHTS for Stage-Specific Inhibitors of Vaccinia Orthopoxvirus: mCherry Reporter Primary qHTS. Vaccinia virus mCherry reporter infection, fluorescence. Potency, µM (top dose mostly 36.5 µM), without a hit: top-dose activity change, negative = inhibition, actives largely listed as inhibitors. 310,000 compounds, 0.63% hits; calls by dose curve; tested in A549 cells; note: % is set by controls: 0 for no effect and ±100 for the full control effect; nearly all actives have a fitted effect of over 35% in size
HCV inhibitor: qHTS Assay for Inhibitors of Hepatitis C Virus (HCV). Huh7.5.1 HCVcc-Cre infection, luciferase reporter, 44 h. 340,000 compounds, 3.4% hits. AID 651820, 2012. Potency, µM (highest dose often 41.8 µM), inactives show at the top dose activity change, negative = inhibition, usual class: inhibitors; note: % is set by controls: 0 for no effect and ±100 for the full control effect
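Luciferase read-out (15 sec integration) after a 15 min room-temperature substrate step quantifies HCVcc-Cre infection. Cells, 1,000 per well, had compound added 4 h post-plating, then virus at ~0.5 moi, and were cultured 44 h.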
VACV Venus inh: qHTS for Stage-Specific Inhibitors of Vaccinia Orthopoxvirus: Venus Reporter Primary qHTS; Potency, µM (series often up to 36.5 µM), for the others: at the highest dose activity change, negative = inhibition, hits mostly inhibitors; Vaccinia virus Venus reporter expression, fluorescence; 330,000 compounds, 0.46% hits; AID 720580, 2013; calls by dose curve; tested in A549 cells; note: % is set by controls: 0 for no effect and ±100 for the full control effect; nearly all actives have a fitted effect of over 30% in size
Pf growth 96h: Primary qHTS for delayed death inhibitors of the malarial parasite plastid, 96 hour incubation; P. falciparum luciferase reporter growth, 96 h; Potency, µM (top dose mostly 28.7 µM), for inactives: at the highest dose activity change, negative = inhibition, usual class: inhibitors; 320,000 compounds, 6.9% hits; note: % is set by controls: 0 for no effect and ±100 for the full control effect
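P. falciparum expressing integrated firefly luciferase, in erythrocytes at 2% hematocrit, 0.05% parasitemia, incubated with compounds 96 h at 37 C, 5% CO2. Growth inhibition read as loss of luminescence; two-generation exposure targets delayed-death apicoplast inhibitors.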
Pf growth 48h: Primary qHTS for delayed death inhibitors of the malarial parasite plastid, 48 hour incubation | P. falciparum luciferase growth in erythrocytes, 48 h | Potency, µM (doses to about 28.7 µM), for the others: top-dose activity change, negative = inhibition, actives largely listed as inhibitors | 310,000 compounds, 5.9% hits | AID 504832, 2011; note: % is set by controls: 0 for no effect and ±100 for the full control effect
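Here the parasites carry a stable luciferase gene and grow inside erythrocytes in Albumax-based RPMI medium with compound for one erythrocytic cycle. Activity is scored as loss of luminescent signal.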
NS1 function inh: qHTS Assay for Inhibitors of Influenza NS1 Protein Function; Potency, µM (titrated, usually from 46.1 µM), for inactives: top-dose activity, positive = more growth; 270,000 compounds, 0.4% hits; AID 2326, 2010; calls by dose curve; note: actives are rising curves; nearly all actives have a fitted effect of over 50% in size
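A cell-based growth assay was used: compounds that relieve NS1-induced slow growth of budding yeast raise OD600. Assay medium was yeast nitrogen base with ammonium sulphate and -URA supplement, pH 6.0, with 2% galactose.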
An asterisk follows results filed as active; i = inactive; ? = inconclusive; . = no result given. Unless noted, calls come from the whole dose curve; as a rule, active = well fitted inhibition curve with a large enough effect; inconclusive = small, poorly fitted or top-dose-only effect, or another doubt; inactive = no such curve, though single readings can be large or run the other way. Potency is the fitted concentration of half-maximal effect.

SMILES	Vaccinia mCherry	HCV inhibitor	VACV Venus inh	Pf growth 96h	Pf growth 48h	NS1 function inh
COc1ccc(C2C(C#N)=C(N)N(c3sc4c(c3C#N)CCCC4)C3=C2C(=O)CC(C)(C)C3)cc1 (configuration not stated)	.	7.9µM*	.	.	6.6µM*	-1%
Fc1cccc(CN2CCN(Cc3nc(CCc4ccccc4)no3)CC2)c1	.	5%	.	10µM*	35%	-4%
CCOc1ccc(CCN2C(=S)N([C@@H](Cc3ccccc3)CN3CCC[C@@H]3CN3C(=S)NC[C@@H]3CC(C)C)C[C@@H]2Cc2ccccc2)cc1	-18%	.	-18%	.	.	.
C[C@@H](N)[C@@H](O)c1ccc(O)c(O)c1	.	.	.	0.6µM*	0%	.
COc1ccc(NS(=O)(=O)c2cccc(NC(=O)CCC(=O)c3ccc(Cl)cc3)c2)cc1	-22%	8.9µM*	-7%	?	-9%	7%
Cc1cc(Cl)c(S(=O)(=O)NC2CCCC2)cc1OCC(N)=O	i	20%	-9%	-19%	-16%	5%
Cc1cccc(NC(=O)CSc2ccc(-c3cccnc3)nn2)c1	-20%	?	-2%	12µM*	?	-7%
O=C(N/N=C/c1c(O)ccc2ccccc12)c1[nH]ncc1Br	2.5µM*	?	?	12µM*	12µM*	11%
Cc1ccc(C)c(NC(=S)NC(NC(=O)N(C)C)C(Cl)(Cl)Cl)c1 (configuration not stated)	-16%	1%	-14%	?	?	13%
COCc1cccc(-c2csc(C(NC(C)=O)c3ccccc3)n2)c1 (configuration not stated)	-1%	.	1%	.	.	.
COc1ccc(C[C@H]2CN3C(=NC[C@@H]3Cc3ccc(O)cc3)N2C[C@H](C)NC(=O)CCC2CCCCC2)cc1	-29%	-2%	?	0.93µM*	2.1µM*	3%
Cc1ccc(OCCCn2ccnc2)c([N+](=O)[O-])c1	-21%	19%	-8%	6.6µM*	-7%	1%
CCCC(C)C(=O)Nc1nc(C)c(-c2csc(Nc3ccccc3OC)n2)s1 (configuration not stated)	?	?	-11%	9.3µM*	?	11%
CC(=O)OCCCn1c(C)[n+](C)c2cc(Cl)c(Cl)cc21	0%	14%	-20%	37%	5.2µM*	-1%
CC(=O)c1ccc(N2CCN(C(=O)CCC(=O)c3cccs3)CC2)cc1	.	10%	.	?	-17%	.
COc1cc(/C=C2/C(=N)N3OC(C)=CC3=NC2=O)ccc1OC(=O)c1ccco1	-29%	11%	14%	13µM*	29%	.
Cc1ccc2nc(NC(=O)c3ccc4c(c3)OCO4)sc2c1	?	?	-18%	427%	246%	15%
O=C(O)COc1ccc(/C=C2\SC(=Nc3ccccc3)N(c3ccccc3)C2=O)cc1	i	4%	-2%	-10%	0%	.
C[C@@H]1CCC(=O)N(CC[C@H](Sc2ccc(Br)cc2)c2ccccc2)CC1	-17%	?	?	?	?	.
O=c1[nH]c(SCc2ccc([N+](=O)[O-])cc2)nc2[nH]ncc12	-6%	15%	-16%	7.4µM*	?	6%
Cc1csc(NC(=O)CSc2nnc(-c3ccc(S(=O)(=O)N4CCCC4)cc3)o2)n1	3.2µM*	-5%	4.5µM*	.	5.9µM*	8%
CC(C)(C)c1ccc(-c2nc(NCc3cccnc3)c3ccccc3n2)cc1	-15%	11µM*	-17%	17%	?	-65%
CC1(C)N=C(N)N=C(N)N1c1ccc(OCC(=O)Nc2ccccc2)c(Cl)c1	4µM*	.	?	.	.	.
